About 3,200 (25%) of roughly 13,000 compounds showed an effect of 50% or more. The list shows a part of the results.
System: P. falciparum stage V gametocytes
Parameters: BacTiter-Glo ATP luminescence viability of purified stage V gametocytes in 384-well plates, per cent inhibition versus DMSO
Conditions: 48 h, 5 µM; inhibitor

| Structure (SMILES) | % Inhibition [%] |
| --- | --- |
| COc1ccc2nc3cc(Cl)ccc3c(Nc3ccc(Oc4ccc(Nc5c6ccc(Cl)cc6nc6ccc(OC)cc56)cc4)cc3)c2c1.Cl [TCMDC-137674] | -12.74 |
| CC(C)N1CCN(c2ccc(OCCCCN3CCN(c4cccc(Cl)c4Cl)CC3)cc2Cl)CC1 [TCMDC-136639] | -87.47 |
| CC1CN(Cc2cccc(F)c2)CCN1c1ccc(NC(=O)c2cccs2)cc1 (stereo not drawn) [TCMDC-135009] | 3.6 |
| Cc1cc(C2CCN(CCCCNC(=O)c3ccc(NC(=O)c4ccc(Cl)cc4)cc3)CC2)c(C)cc1OCc1ccncc1 [TCMDC-138308] | 71.5 |
| CC1CCN(c2nc(C(=O)NCCc3ccc(Cl)c(Cl)c3)c(C(C)C)s2)CC1 [TCMDC-134836] | 1.732 |
| O=C(Nc1cccc(CN2CCCN(Cc3ccc(O)cc3)CC2)c1)c1cccc(F)c1 [TCMDC-141816] | -13.75 |
| CCCCOc1c(CCNCCCCNCCc2cc(OC)c3ccccc3c2OCCCC)cc(OC)c2ccccc12 [TCMDC-137848] | 124.7 |
| COc1cccc(C=CC(=O)NC2CCC(CN3CCC(c4c[nH]c5ccccc45)CC3)CC2)c1OC (stereo not drawn) [TCMDC-139902] | 78.88 |
| COc1cc2nc(N3CCN(C(=O)c4cccc(I)c4)CC3)nc(N)c2cc1OC [TCMDC-131895] | 98.03 |
| CCNc1cc(C(=O)N[C@@H](Cc2ccccc2)[C@H](O)CNCc2cccc(OC)c2)c(OC)c(N2CCCCS2(=O)=O)c1 [TCMDC-134673] | -8.62 |
| Cn1cc(C(=O)Nc2cccc(-c3cccc(-c4nc5ccccc5[nH]4)c3)c2)n(C)c1=O [TCMDC-137135] | -5.62 |
| COc1ccc2ncc(F)c(CCN3CC(O)C(CNCc4ccc(F)cc4)C3)c2n1 (stereo not drawn) [TCMDC-136527] | 13.85 |
| Cc1ccc(NC(=O)c2cc(Br)cc(N3CCCN(C)CC3)c2)cc1F [TCMDC-135143] | -89.56 |
| CN(C)CCCn1c(N)c(-c2nc3ccccc3[nH]2)c2nc(C#N)c(C#N)nc21 [TCMDC-123729] | 113.1 |
| CN(c1ccc2c(c1)nc(NCc1ccc(F)cc1)n2C)c1ccnc(Nc2ccc(CS(C)(=O)=O)cc2)n1 [TCMDC-138747] | 36.21 |
| CN1CCC(NCc2ccc(-c3ccc(S(=O)(=O)NCc4ccccc4)s3)cc2)CC1 [TCMDC-132231] | 68.61 |
| CCOC(=O)[C@H](Cc1cc([N+](=O)[O-])c(Oc2ccc(OC)c(Cc3ccc(OC)c(C(C)C)c3)c2)c([N+](=O)[O-])c1)NC(=O)C(F)(F)F [TCMDC-139398] | 36.25 |
| COc1ccccc1-c1cccc2c(NC(=O)Nc3ccc4nccc(N5CCN(C)CC5)c4c3)ccnc12 [TCMDC-139384] | -27.38 |
| CCCCN(CCCC)CCCN(CCCN(CCCC)CCCC)c1cc(C)nc(Nc2ccc(Br)cc2)n1 [TCMDC-138004] | 92.54 |
| O=S(=O)(Nc1cc2c(cc1O)CCNCC2)c1ccc(-c2ccc(Cl)cc2)cc1 [TCMDC-141497] | -93.89 |
| CC(=O)Nc1nc(C(=O)Nc2ccc(-c3cccc(-c4nc5ccccc5[nH]4)c3)cc2)cs1 [TCMDC-137120] | 25.25 |
| CN(C)Cc1ccc(-c2cc3c(-c4ccc(CN(C)C)cc4)ccnc3[nH]2)cc1 [TCMDC-132409] | 78.19 |
| CCOc1ccc(C(C)NC(=O)c2ccc(OC)c(Br)c2)cc1OCC (stereo not drawn) [TCMDC-124876] | 88.58 |

| Structure (SMILES) | % Inhibition [%] |
| --- | --- |
| COc1cc(CNc2ncc(-c3ccsc3)c(-c3nccs3)n2)cc(OC)c1 [TCMDC-124844] | 31.51 |
| CC(C)(C)C1CC(=O)CC2C(=O)N(c3ccc(Br)cc3)C(=O)C21 (stereo not drawn) [TCMDC-139130] | -4.164 |
| C=CCc1ccc(C2CCN(CCCCNC(=O)c3ccc(NC(=O)c4ccc(Cl)cc4)cc3)CC2)cc1 [TCMDC-138355] | 87.45 |
| COc1ccc(-n2cc(C(=O)c3cc(Br)ccc3O)cc(C#N)c2=O)cc1Cl [TCMDC-124524] | 13.45 |
| CC(C)CNCc1ccc(-c2cccc(CN(CCCN3CCN(C)CC3)C(=O)/C=C/c3ccccc3)c2)cc1 [TCMDC-140542] | 91.48 |
| COC(=O)c1cccc(CNCc2cccc(-c3ccc(-c4nc5cccc(C)c5[nH]4)cc3)c2)c1.O=C(O)C(F)(F)F [TCMDC-132952] | 25.59 |
| CN1CCN(Cc2ccc(-c3ccc4c(Nc5ccc(Oc6ccccc6)cc5)ccnc4c3)o2)CC1 [TCMDC-138402] | 53.53 |
| CN(C)Cc1c(O)ccc2[nH]c(-c3cccc(F)c3)nc12 [TCMDC-136535] | -72.73 |
| O=C(NCCCCN1CC=C(c2ccc3c(c2OCC2CC2)CCCC3)CC1)c1ccc(-c2ccc(C(F)(F)F)cc2)cc1 [TCMDC-138758] | -36.04 |
| CC(C)(C)c1cc(CN2CCN(Cc3ccccc3)CC2)cc(C(C)(C)C)c1O [TCMDC-125537] | -7.705 |
| CN(C)c1nc2cc(-n3cnc4cc(-c5ccc(Cl)cc5)sc4c3=O)ccc2n1CCCN1CCCC1 [TCMDC-138922] | 42.12 |
| NC1CCN(c2nc(NCCCc3ccc(O)cc3)nc(NCc3ccccc3-c3ccccc3)n2)CC1 [TCMDC-133390] | 36.08 |
| O=C(/C=C/c1ccc(Cl)c(Cl)c1)Nc1cccc(CN2CCC(c3c[nH]c4ccc(O)cc34)CC2)c1 [TCMDC-139634] | -96.41 |
| CN(C(=O)NCCc1ccccc1)C1CCN(CCCCCNC(=O)/C=C/c2ccc(Cl)c(Cl)c2)CC1 [TCMDC-139523] | -13.13 |
| CCn1ncc(Cl)c1CN(C)S(=O)(=O)c1ccc(Br)cc1 [TCMDC-124902] | 30.97 |
| CCNc1cc(-c2cccc(OC)c2)nc(Nc2ccc(F)cc2)n1 [TCMDC-134014] | -12.85 |
| O=C(NC1CCC(CN2CCC(c3c[nH]c4ccccc34)CC2)CC1)c1csc(-c2cccc(Cl)c2Cl)n1 (stereo not drawn) [TCMDC-140351] | -28.23 |
| Cn1nccc1C(=O)NCCNCc1ccc(-c2cccc(-c3nc4cc(F)ccc4[nH]3)c2)cc1.O=C(O)C(F)(F)F [TCMDC-133016] | -24.65 |
| Cc1cccc(Cl)c1Nc1nnc(-c2cccc(C(=O)NC[C@@H]3CC[C@H]4C[C@@H]3C4(C)C)c2)o1 [TCMDC-135040] | -14.01 |
| O=C(Nc1ccc(S(=O)(=O)N2CCCCC2)cc1)c1cc(-c2ccccc2O)n[nH]1 [TCMDC-124310] | -14.76 |
| CC(=O)Nc1nc(C)c(-c2csc(Nc3ccc(Cl)cc3)n2)s1 [TCMDC-123995] | -35.56 |
| CCCNCc1ccc(-c2ccc(CN(Cc3cccs3)C(=O)C3CCN(C)CC3)cc2)nc1 [TCMDC-141526] | 99.19 |

Source: article PMC4552634, “A New Set of Chemical Starting Points with Plasmodium falciparum Transmission-Blocking Potential for Antimalarial Drug Discovery” (PLoS ONE, 2015)
